Measured values as given in the supplement of paper PMC9135407.
Where a name gives a salt, the structure may show the parent alone.

system: primary human hepatic stellate cells (donor 1); assay: PSMB2 reference mRNA level vs DMSO (fold); higher = more PSMB2 expression; settings: 48 h
Procedure: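 Secondary qRT-PCR screen in primary human HSCs (donor 1), 384-well plates, with compounds dispensed in quadruplicate and incubated for 48 h. Cells-to-CT lysates were used for multiplexed TaqMan qPCR of ACTA2 or COL1A1 with PSMB2 as reference. Fold changes versus DMSO come from a linear model (Ct_gene ~ Ct_PSMB2 + plate + chemical). A hit is defined as COL1A1 and ACTA2 FC <0.5 (FDR <0.05) with PSMB2 between 0.2 and 2.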

Compound | PSMB2 reference mRNA level
CNCc1ccc(-c2cc(-c3nc(-c4ccc(S(=O)(=O)C(C)C)cc4)cnc3N)on2)cc1 (11.1 µM) | 0.118
CCCCCCCCc1ccc(CCC(N)(CO)CO)cc1 [Fingolimod (FTY720) HCl] (11.1 µM) | 3.91
C[C@@H](CN1CCC(n2c(=O)[nH]c3cc(Cl)ccc32)CC1)NC(=O)c1ccc2ccccc2c1 (33.3333 µM) | 0.16
CN1CCN2c3ccccc3Cc3ccccc3C2C1 (stereo not given) [Mianserin hcl] (25.2333 µM) | 1.26
Cn1cc(C2=C(c3ccc(Cl)cc3Cl)C(=O)NC2=O)c2ccccc21 (33.3333 µM) | 0.517
CNCCCC1c2ccccc2C=Cc2ccccc21 [Protryptyline hydrochloride] (22.2333 µM) | 1.06
CN(C)Cc1c(C(=O)NCCOc2ccc(C(=O)NO)cc2)oc2ccccc12 (33.3333 µM) | 0.5
Clc1ccc(C2(c3ccc(-c4cn[nH]c4)cc3)CCNCC2)cc1 (33.3333 µM) | 0.745
c1cc(OCCN2CCCCC2)cc(-c2n[nH]c3ccc(-c4nnc[nH]4)cc23)c1 (33.3333 µM) | 0.677
CN1CCC(NC(=O)c2cc(-c3c(O)cc(O)cc3Oc3ccc([N+](=O)[O-])cc3)on2)CC1 (33.3333 µM) | 0.306
